Reference: PubChem BioAssay AID1626 (SRMLSC, 2009)
Several values for one entry are separate records, joined by “and”; a condition that tells them apart may be missing. Equal values may be shown once. Among all 220,000 compounds or so, about 2,000 (0.91%) were called active. Another 2% or so got no clear call; they are omitted. These entries were drawn from the full list. Results with a measured potency or affinity are listed apart. Values without a mark were called inactive. Rule as the data show it: inconclusive = inhibition above about 80% without an active follow-up result; inactive = below that; test concentration not stated here.

Assay: M. tuberculosis H37Rv growth inhibitors, H37Rv strain (AID 1626);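 also: bacteria incubated seven days before Alamar blue readout; 0% = bacteria only wells and 100% = bacteria with antibiotic wells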
Settings: hits give high values, concentration not given here
O=C(CN1C(=O)c2cccc3cccc1c23)Nc1ccc(S(=O)(=O)Nc2nccs2)cc1 showed an inhibition of -0.34%.
In the case of COC(=O)c1ccc(/C=N/OCC(=O)NC2CCCC(C)C2C)cc1 (centres undefined), the inhibition was 10.8%.
Work on O=C(CSc1nc(-c2ccccc2)cs1)NCc1ccco1 yielded an inhibition of 3.71%.
With COc1ccc(CC(=O)NC(C)(C)CC(C)=O)cc1OC the inhibition was 6.3%.
For CSc1ccc(-c2nnn(Cc3ccc(C)cc3)n2)cc1, the inhibition was -7.23%.
In the case of C=CCSc1nc(-c2ccc(OC)cc2)c(C#N)c(=O)n1CC=C, the inhibition was 15.4%.
For COc1ccc(/C=C/C(=O)NCC(=O)n2nc(C)cc2C)cc1, the inhibition was -7.73%.
Compound COc1ccc2[nH]c(=O)c(CN(C)C(=O)C3CCCCC3)cc2c1 has an inhibition of 4.58%.
In the case of O=C1NC(=O)C2C1C(c1cccs1)NN2Cc1ccccc1 (centres undefined), the inhibition was 3.37%.
Cc1nn(CCC#N)c(NC(=O)c2ccc(Cl)cc2)c1P(=O)(Nc1ccc([N+](=O)[O-])cc1)N1CCOCC1 (centres undefined) gave an inhibition of -25.7%.
With COc1ccc(-c2c(=O)n(OCc3ccccc3[N+](=O)[O-])c3ccccc3[n+]2[O-])c(OC)c1 the inhibition was 2.69%.
For CCCNCc1cc(OC)c(OCc2ccccc2)cc1Br, the inhibition was 6.93%.
Cc1nn2c(N3CCN(C(=O)c4ccco4)CC3)cc(C(C)(C)C)nc2c1-c1ccccc1 gave an inhibition of 32.7%.
Compound Cc1nn2c(N3CCN(C4CCCC4)CC3)cc(C(C)(C)C)nc2c1-c1ccccc1 has an inhibition of 8.34%.
Work on Cc1cc(N2CCN(Cc3ccccc3)CC2)n2nc(C)c(-c3ccccc3)c2n1 yielded an inhibition of -3.83%.
CCN1CCN(c2cc(C(C)C)nc3c(-c4ccccc4)c(C)nn23)CC1 gave an inhibition of 11.2%.
In the case of O=C(CCc1ccccc1)NC1CCSC1=O (centres undefined), the inhibition was -9.93%.
With FC(F)(F)c1cc(CCN2C(=S)NC[C@@H]2CC2CCCCC2)cc(C(F)(F)F)c1 the inhibition was -1.6%.
NC1=NC[C@@H](Cc2ccc(O)cc2)N1CC1CCCCC1 gave an inhibition of -0.61%.
Compound CCCCN1C(N)=NC[C@@H]1Cc1ccc(O)cc1 has an inhibition of -2.68%.
In the case of NC1=NC[C@H](c2ccccc2)N1CCCCC1CCCCC1, the inhibition was 52.1%.
NC1=NC[C@H](Cc2ccccc2)N1CC1CCCCC1 gave an inhibition of -8.5%.
NC1=NC[C@@H](Cc2ccc(O)cc2)N1CCC12CC3CC(CC(C3)C1)C2 showed an inhibition of 20.2%.
Work on NC1=NC[C@@H](Cc2ccc(O)cc2)N1CCc1cc(C(F)(F)F)cc(C(F)(F)F)c1 yielded an inhibition of 11.5%.
NC1=NC[C@H](Cc2ccc(O)cc2)N1CC1CCCCC1 showed an inhibition of -3.49%.
COC(=O)c1ccc(COc2ccccc2/C=C(\C#N)C(=O)NC(C)C)cc1 showed an inhibition of 4.92%.
In the case of COc1ccc(-n2c(O)c(C(C)=NCc3ccco3)c(=O)[nH]c2=O)cc1, the inhibition was 2.3%.
For CCOC(=O)C1=C(CSc2nc(-c3ccccc3)ccc2C#N)OC(N)=C(C#N)C1c1ccccc1 (centres undefined), the inhibition was -11.5%.
Compound CCn1c(CCc2nc3ccccc3[nH]2)n[nH]c1=S has an inhibition of -3.65%.
Cc1cccc(Cl)c1NC(=O)N1CCN(c2ccnc3cc(Cl)ccc23)CC1 gave an inhibition of 0.44%.
Cc1ccc(F)cc1NC(=O)N1CCN(c2ccnc3cc(Cl)ccc23)CC1 gave an inhibition of 25.6%.
Work on COc1ccccc1NC(=O)N1CCN(c2ccnc3cc(Cl)ccc23)CC1 yielded an inhibition of 9.81%.
In the case of CC(=O)N1CCN(c2ccnc3cc(Cl)ccc23)CC1, the inhibition was -0.19%.
For O=C(N/N=C/c1ccc2c(c1)OCO2)c1cc(-c2ccccc2)nc2ccccc12, the inhibition was 9.28%.
Work on CC1CCCCC1NC(=O)COc1ccc(-n2cnnn2)cc1 (centres undefined) yielded an inhibition of 3.54%.
For COc1ccc(/C=N/NC(=O)Cn2cnc3c2c(=O)n(C)c(=O)n3C)cc1, the inhibition was 0.48%.
For CCc1ccc(C(C(=O)NC(C)(C)CC)N(Cc2ccco2)C(=O)Cn2nnc3ccccc32)cc1 (centres undefined), the inhibition was 2.42%.
COc1ccc(NS(=O)(=O)c2ccc(Cl)c(NC(=O)c3cccnc3Cl)c2)cc1 showed an inhibition of 9.9%.
O=[N+]([O-])c1cccc2c(Cl)ccnc12 showed an inhibition of -5.33%.
With Cc1ccc(C(=O)CNc2ccc(Cl)cc2)cc1 the inhibition was -1.34%.
Cc1ccc(C(=O)CNc2cccc(Cl)c2)cc1 showed an inhibition of -5.8%.
Compound Cc1ccc(NCCC(=O)c2ccc(Cl)cc2)cc1 has an inhibition of 51.3%.
Compound Cc1ccc(O)c(C(=O)CC(=O)c2cccc(F)c2)c1 has an inhibition of 62.1%.
Compound CC(C)(C)c1ccc(C(=O)NNC(=O)c2ccc(Cl)cc2)cc1 has an inhibition of 1.17%.
Cc1ccc(C(=O)CC(=O)c2ccc(C(C)(C)C)cc2)cc1 gave an inhibition of 3.46%.
In the case of CCOC(=O)c1c(CS(=O)(=O)c2ccccc2)n(C)c2cc(Br)c(O)c(CN(C)C)c12, the inhibition was -0.08%.
COc1cccc(N=Nc2c(N)[nH]n3c(=O)cc(-c4ccccc4)nc23)c1 showed an inhibition of 70.2%.
With CCC(Oc1ccccc1)C(=O)N1CCN(c2ccccn2)CC1 (centres undefined) the inhibition was 0.51%.
With O=C(Nc1ccc(-c2nnn(CC(=O)N3CCN(C(=O)c4ccco4)CC3)n2)cc1)c1ccccc1F the inhibition was -1.57%.
O=C(O)/C=C/C(=O)NC1CC1 showed an inhibition of -1.35%.
Cc1ccc(N/C=C(\C2OC(=O)c3ccccc32)[N+](=O)[O-])c(C)c1 (centres undefined) gave an inhibition of 0.81%.
O=C1OC(/C(=C\Nc2ccc(F)cc2F)[N+](=O)[O-])c2ccccc21 (centres undefined) showed an inhibition of 6.38%.
Work on O=C(c1ccc([N+](=O)[O-])s1)N1CCN(c2ccccc2)CC1 yielded an inhibition of 2.71%.
With O=C(c1cccc([N+](=O)[O-])c1)N1CCN(c2cccc(Cl)c2)CC1 the inhibition was 2.48%.
With COc1ccc(C2Nc3ccccc3C(=O)N2c2ccccc2)cc1COc1ccccn1 (centres undefined) the inhibition was 6.87%.
In the case of CCN(CC)CCNS(=O)(=O)c1ccc(C(=O)NN)cc1, the inhibition was 2.36%.
Compound Cc1cccc(C)c1OCc1nnc2c3cnn(C)c3ncn12 has an inhibition of -9.69%.
COC(=O)c1c(C)oc(C)c1S(=O)(=O)N(C)C1CCCCC1 showed an inhibition of -4.71%.
Compound O=[N+]([O-])c1ccc(N=Cc2ccc(Br)c([N+](=O)[O-])c2)cc1 has an inhibition of 8.65%.
C(=Nc1ccc(Nc2ccccc2)cc1)c1ccc2ccccc2c1 gave an inhibition of 51.2%.
Compound COc1ccc(C(=O)CN2C3=NCCCN3c3ccccc32)cc1OC has an inhibition of -2.22%.
Compound CCc1c(C(=O)N/N=C/c2ccsc2)csc1C has an inhibition of -6.79%.
CCc1ccc(C(=O)NC(C(=O)O)C(C)C)cc1 (centres undefined) showed an inhibition of -19.3%.
In the case of COc1ccc(NC(=O)CCSc2ccc3ccccc3n2)cc1, the inhibition was 70.9%.
Compound COc1cccc(NC(=O)CCSc2ccc3ccccc3n2)c1 has an inhibition of 28.7%.
Work on Cc1cc(C)n2nc(N)c(N=Nc3cccc(Cl)c3)c2n1 yielded an inhibition of 79.8%.
Work on Cc1nc(S/C(=C/c2ccc(-c3ccc(C(=O)O)cc3)o2)C(=O)O)n[nH]1 yielded an inhibition of -17.2%.
With CC(=O)c1ccc(-c2ccc(/C=C(/Sc3n[nH]c(C)n3)C(=O)O)o2)cc1 the inhibition was 6.55%.
O=c1oc2ccccc2c(N2CCCCC2)c1CN1CCCCC1 showed an inhibition of 1.71%.
In the case of COc1ccc(OC)c(NC(=O)c2cc3ccccc3o2)c1, the inhibition was 7.13%.
Compound COc1ccc(OC(=O)c2cc3ccccc3o2)cc1 has an inhibition of 0.38%.
Work on O=C1CCCC2=C1C(c1ccncc1)c1c(nc(SCc3ccccc3Cl)[nH]c1=O)N2 (centres undefined) yielded an inhibition of 11.3%.
For CC[C@@H](C)C(NC(=O)OC(C)(C)C)c1cn([C@@H](CCC(=O)OC(C)(C)C)C(=O)N2CCN(C(=O)OC(C)(C)C)CC2)nn1 (some centres undefined), the inhibition was -1.45%.
Work on O=C(c1ccc(COc2c(F)c(F)c(F)c(F)c2F)o1)N1CCN(Cc2ccc3c(c2)OCO3)CC1 yielded an inhibition of -9.41%.
In the case of O=C(c1ccc(COc2ccccc2Cl)o1)N1CCN(Cc2ccc3c(c2)OCO3)CC1, the inhibition was -0.88% and 13.3%.
OCCC1CN(Cc2cccc(-n3cccn3)c2)CCN1Cc1ccccc1 (centres undefined) showed an inhibition of -1.74%.
CC(CCc1ccccc1)NC(=O)CSc1nc(N)cc(N)n1 (centres undefined) showed an inhibition of -5.33%.
In the case of COc1cccc(C2(O)CCN(Cc3ccncc3)CC2)c1, the inhibition was -10.2%.
COc1cc2c(C(=O)O)c(C)n(C)c2cc1Br showed an inhibition of -0.16%.
In the case of Cc1cnc(C(=O)NCc2ccc(Cl)cc2Cl)cn1, the inhibition was -2.88%.
CCOC(=O)c1cc(C)nc(SC)c1C#N showed an inhibition of 2.58%.
C#CCSc1nc(C)cc(C(=O)OCC)c1C#N gave an inhibition of -3.19%.
NC1=NC(c2ccccc2)=NC1(NC(=O)c1ccccc1)C(Cl)Cl (centres undefined) showed an inhibition of -0.7%.
For COC(=O)c1ccc(OCC(O)CN(CCO)CC(O)Cn2ccc3ccccc32)cc1 (centres undefined), the inhibition was 4.35%.
COc1ccc(OCC(O)CN(CCO)CC(O)Cn2ccc3ccccc32)cc1 (centres undefined) showed an inhibition of 3.01%.
Compound Cc1ccsc1C(=O)C1CCCN(Cc2cc(F)ccc2-n2cccn2)C1 (centres undefined) has an inhibition of 10.8%.
For O=C(NC1CC1)c1ccc(-c2nc3ccccc3s2)s1, the inhibition was 46.3%.
In the case of CCN1CCN(C(=O)c2ccc(-c3nc4ccccc4s3)s2)CC1, the inhibition was 0.41%.
Cc1noc(C)c1COC(=O)c1ccc(-c2nc3ccccc3s2)s1 showed an inhibition of -10.8%.
COCCNC(=O)COC(=O)CSCc1nc2ccccc2s1 showed an inhibition of -1.53%.
Work on O=S(=O)(NC1CCCCC1)c1ccc(Br)cc1 yielded an inhibition of 3.07%.
Cc1occc(=O)c1OCc1c(F)cccc1Cl gave an inhibition of 1.78%.
In the case of CC(C)CNC(=O)COc1ccc(Sc2ccc(OCC(=O)NCC(C)C)cc2)cc1, the inhibition was 4.46%.
CCc1nnc(NC(=O)CCC(=O)NCc2ccc(OC)cc2)s1 gave an inhibition of -3.41%.
